# Compound activity as filed in PubChem BioAssay.
# aSyn 5UTR act – Activators via SNCA 5'UTR binding, MLPCN; activity score, % (tested at 7.5 µM), hits read low; 300,000 tested, 7.1% active; AID 1814; alpha-synuclein 5'UTR reporter, activators screen; in the data active = activity score below about -60%
# * marks the source's active call; other numbers are inactive results. Not all results are given here.
SMILES,aSyn 5UTR act
CC1CCN(C(=S)Nc2ccc(SC(F)F)cc2)CC1,-142.6*
CCCc1nnc(NC(=O)c2cc3ccccc3o2)s1,-87.9*
CN(C)c1ccc(-c2sc(Nc3ccccc3)n[n+]2-c2ccc(F)cc2)cc1,-203.5*
C=CCN1C(=O)/C(=C/c2ccc(N(C)C)cc2)S/C1=N\c1nnc(CC)s1,-65.0*
O=C(N/N=C/c1cccs1)c1[nH]ncc1Br,-95.2*
CCCCOc1ccc(C(=O)N=c2sccn2C)cc1OC,-164.0*
COc1cc(C(=O)OCC(=O)Nc2cc(C)on2)ccc1OCc1ccccc1Cl,-111.3*
CC(C)c1ccc(NC(=O)c2snc3ccc(Cl)cc23)cc1,-369.5*
COc1ccc(/C=C2\N=C(SC)N(c3ccccc3OC)C2=O)cc1,-66.3*
COc1ccc(CNC(=S)Nc2ccc(F)c(Cl)c2)cc1,-109.4*
COc1ccc(C(=O)Nc2ccccc2C(=O)Nc2ccccc2C(=O)O)cc1,-98.2*
Cc1ccc(-c2cc(N)n(-c3ccccc3)n2)cc1,-115.2*
Cc1cc(C(=O)Nc2ccc3[nH]ccc3c2)no1,-152.3*
O=C(CSc1nnc(-c2cccnc2)o1)Nc1cccc(F)c1,-86.2*
Cc1ccc(O)c(-c2cc(C(=O)Nc3cccnc3)[nH]n2)c1,-166.2*
Cc1nnc(N/N=C/c2ccc(-c3ccccc3F)o2)n1N,-107.5*
Cc1ccc(SC(C)c2nc(-c3ccccc3)no2)cc1 (stereo not drawn),-97.6*
CC(C)(C)NC(=O)CN(C(=O)CNS(=O)(=O)c1ccccc1)c1ccc2c(c1)OCCO2,-86.3*
Nc1c2c(nc3sc4c(c13)CCCC4)-c1ccccc1CC2,-75.3*
Cn1c(-c2ccc3c(c2)OCO3)cnc1NCc1ccccc1Cl,-94.5*
O=C(NN=C1C2CC3CC1CC(Cl)(C3)C2)c1ccccn1,-137.3*
COc1ccc(NC(=O)c2cc(C)no2)cc1,-65.1*
Cc1ccc(NP(=O)(c2ccc(N(C)C)cc2NC(=O)c2cccs2)N2CCOCC2)cc1 (stereo not drawn),-91.3*
CC(=O)c1c(C)[nH]c(C(=O)OCCOc2ccccc2)c1C,66.8
O=C(NC(=S)NCCc1ccccc1)c1ccccc1,-115.4*
SMILES,aSyn 5UTR act
O=C(Nc1nc2c(cc3c4c(cccc42)CC3)s1)c1ccccc1Cl,-65.0*
CCCc1nn(C)c(C(=O)Nc2ccc(Cl)cc2)c1Cl,-79.2*
CCOC(=O)c1[nH]c2c(c1C)C(=O)CC(c1ccc(F)cc1)C2 (stereo not drawn),58.8
CN(C)CC/C=C1\c2ccc(F)cc2Sc2cc(F)c(Cl)cc21,103.4
CC(=O)Oc1ccc([C@@H]2COc3c(ccc4c3C=CC(C)(C)O4)C2)c(OC(C)=O)c1,-152.4*
O=C(Nc1nc(-c2ccccc2)cs1)C1CCCO1 (stereo not drawn),-65.7*
Cc1ccc(N=Cc2sccc2C)cc1C,-111.4*
CCN(CC)c1cc(C)c2cc(NC(=O)c3ccccc3OC)ccc2n1,-75.1*
Cc1cc(C)c(C#N)c(SCC(=O)Nc2ccc3c(c2)OCO3)n1,-145.3*
N#CC1=C(N)N2C(=C(C#N)C1c1cccc(Br)c1)Nc1ccccc12 (stereo not drawn),59.6
COc1ccc(NC(=O)c2cc3ccccc3cc2OC)cc1,-167.6*
Cc1ccsc1/C=N\NC(=O)c1n[nH]c2c1CCC2,68.6
Cc1cc(N2CCOCC2)ccc1/C=C1/SC(=O)NC1=O,-66.6*
Clc1ccc(-c2cn3c(n2)-c2ccccc2C3)cc1Cl,-66.7*
Cc1ccc(O)c(NC(=S)NC(=O)c2ccccc2Cl)c1,-120.3*
OC(COc1ccc(CNCCc2ccc(C(F)(F)F)cc2)cc1)CN1CCCCC1 (stereo not drawn),82.2
CC1CCCN(C(=S)NCCc2ccccc2)C1 (stereo not drawn),-101.7*
CC(C)c1ccc(NC(=O)COc2ccc(F)cc2C(=O)c2cnn(-c3ccccc3)c2)cc1,-114.7*
c1ccc(-c2onc(-c3ccco3)c2-c2ccc3[nH]ccc3c2)cc1,-65.1*
Cc1cc(NC(=O)CSc2nc3c(C)cccc3cc2C#N)no1,-209.0*
COCc1cc(C)nc(SCC(=O)c2ccc(O)c(O)c2)c1C#N,-79.8*
O=C(/C=C/c1ccccc1Cl)NCc1ccco1,-120.1*
CCC(=O)Nc1ccc(C(=O)N/N=C/c2ccccc2[N+](=O)[O-])cc1,-81.1*
COc1ccc(C(=O)NCCCc2ccccc2)cc1,-149.1*
COc1ccc(-c2csc(NC(=O)CC(C)C)n2)cc1,-127.7*
SMILES,aSyn 5UTR act
CCN(CC)C(=O)Oc1ccc2c(=O)c(-c3ccc(OC)cc3)coc2c1,-125.2*
O=C(NCc1ccccc1)c1ccc(-c2ccccc2F)o1,-155.1*
N#CC1=C(N)Oc2cc(N)ccc2C1C1CCCCC1 (stereo not drawn),-89.3*
COC(=O)c1sc2nc3c(cc2c1N)C(=O)CC(C)(C)C3,-69.4*
Cc1c(-c2nc(-c3ccc(C(F)(F)F)cc3)no2)n(C)oc1=O,-81.6*
Cc1[nH]c2ccccc2c1/C=N/Nc1cccc(C(=O)O)c1,-101.2*
CC(=O)Nc1ccc(SCC(=O)Nc2sccc2C#N)cc1,-111.1*
COc1ccc2c(c1)sc(N)[n+]2Cc1cc(C)cc2cccnc12,114.3
Cc1cc(C)n(C(N)=NC(=O)c2ccc([N+](=O)[O-])cc2)n1,-153.7*
Cn1c(SCc2ccc(F)cc2)nnc1-c1cnccn1,-84.7*
O=C(COc1ccc(Cl)cc1Cl)Nc1ccccc1F,-174.5*
O=C(NC1CCCCCC1)c1cc2c(=O)n3ccccc3nc2s1,-84.8*
CCOc1ccc(-c2n[nH]c(C(=O)NN)c2C)cc1,-72.8*
COc1cccc(N(C(=O)CCl)C(C(=O)NCCc2ccccc2)c2cccs2)c1 (stereo not drawn),-111.8*
Cc1ccc2nc(-c3sc4nc(C)cc(C)c4c3N)[nH]c2c1,-63.2*
COC(=O)c1c(NC(=O)c2cccs2)sc2c1CCC(C)C2 (stereo not drawn),-112.9*
